Assay outcomes (PubChem)
NPC1 prom act = qHTS Assay for NPC1 Promoter Activators | Potency, µM (titrated, usually from 9.22 µM), without a hit: at the top dose activation, usual class: activators | 2.4% of 320,000 active | Huh7 NPC1 promoter luciferase reporter, 24 h; further: % of control where 0% means no effect; nearly all actives have a fitted effect of over 60% in size
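Luminescence from an NPC1 promoter-driven luciferase reporter in stably transfected Huh7 cells was measured after 24 h compound treatment at 37 °C, followed by 10 min ambient incubation with luciferase detection reagent.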
FLuc modulator = qHTS profiling assay for firefly luciferase inhibitor/activator using purifed enzyme and Km concentrations of substrates (counterscreen for miR-21 project) | Luciferin 4-monooxygenase (Photinus pyralis), P08659 | purified FLuc, Km substrates, luminescence inhibition | Potency, µM (highest dose often 57.5 µM), without a hit: at the top dose activity change, negative = inhibition, actives largely listed as inhibitors | 6.9% of 360,000 active;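 further: plate controls were vehicle for no effect and reference inhibitor for full effect; nearly all actives have a fitted effect of over 55% in size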
Target sequence (P08659 whole entry, looked up): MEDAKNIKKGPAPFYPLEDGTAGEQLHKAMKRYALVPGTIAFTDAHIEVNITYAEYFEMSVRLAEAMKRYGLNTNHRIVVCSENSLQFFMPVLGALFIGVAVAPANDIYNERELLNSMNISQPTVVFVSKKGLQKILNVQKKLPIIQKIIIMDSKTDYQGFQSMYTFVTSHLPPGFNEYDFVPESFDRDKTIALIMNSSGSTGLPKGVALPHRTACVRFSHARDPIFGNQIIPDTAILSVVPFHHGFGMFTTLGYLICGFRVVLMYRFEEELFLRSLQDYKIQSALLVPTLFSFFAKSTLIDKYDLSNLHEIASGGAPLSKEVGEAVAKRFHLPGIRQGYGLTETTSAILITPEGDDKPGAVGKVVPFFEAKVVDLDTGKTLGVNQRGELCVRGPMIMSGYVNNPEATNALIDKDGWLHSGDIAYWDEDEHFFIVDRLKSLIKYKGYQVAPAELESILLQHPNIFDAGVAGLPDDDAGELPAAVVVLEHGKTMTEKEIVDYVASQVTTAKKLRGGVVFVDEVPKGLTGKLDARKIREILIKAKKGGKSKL
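Biochemical qHTS of compounds, final roughly 60 µM downward over six points, against 10 nM purified firefly luciferase using Km concentrations of substrates (10 uM D-luciferin, 10 uM ATP) in Tris acetate pH 7.5 buffer; luminescence output.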
ELG1 DNA repair = qHTS screen for small molecules that inhibit ELG1-dependent DNA repair in human embryonic kidney (HEK293T) cells expressing luciferase-tagged ELG1 | Potency, µM (top dose mostly 46.1 µM), for inactives: at the highest dose activity change, negative = inhibition, most hits filed as inhibitors | HEK293T ELG1-luciferase reporter, luminescence, 16 h; DNA damage induced by 5-fluorouridine | AID 504467, 2011 | 2.3% of 330,000 active; further: on the % scale 0 is the no-effect control and ±100 the full control effect; nearly all actives have a fitted effect of over 55% in size
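DMSO vehicle served as the neutral condition. Each well held 2,000 cells given 5-fluorouridine plus compound; after 16 hr at 37 °C/5% CO2, ONE-Glo was added and luciferase measured 30 min later.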
Rab9 prom act = qHTS Assay for Rab9 Promoter Activators; Huh7 Rab9 promoter-luciferase reporter, luminescence, 24 h; Potency, µM (series often up to 9.22 µM), for inactives: top-dose activation, negative = inhibition, actives largely listed as activators; 2.8% of 320,000 active; further: % of control where 0% means no effect; nearly all actives have a fitted effect of over 60% in size
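Huh7 cells stably carrying Rab9 promoter–luciferase reporter, plated 1500 cells/well, compound added after 2 h and incubated 24 h at 37 °C; luciferase luminescence then read after 10 min with detection reagent.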
ELG1 genotox = qHTS screen for small molecules that induce genotoxicity in human embryonic kidney (HEK293T) cells expressing luciferase-tagged ELG1; 1.3% of 330,000 active; Potency, µM (highest dose often 46 µM), for inactives: at the top dose activity change, positive = activation, actives largely listed as activators; AID 504466, 2011; HEK293T ELG1-luciferase reporter, luminescence, 16 h; further: % of control where 0% means no effect; nearly all actives have a fitted effect of over 60% in size
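ELG1-luciferase HEK293T cells, 2,000/well; compound pinned in; 16 hr, 37 °C, 5% CO2; ONE-Glo, 30 min RT; luminescence on CCD imager.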
SMN2 splice up = qHTS Assay for Enhancers of SMN2 Splice Variant Expression; HEK293 SMN2-luciferase splicing reporter, luminescence, 30-36 h; Potency, µM (top dose mostly 46.1 µM), inactives show top-dose activity change, positive = activation, hits mostly activators; 2.8% of 210,000 active; AID 1458, 2008; further: % of control where 0% means no effect; nearly all actives have a fitted effect of over 55% in size
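qHTS luciferase splicing reporter: luminescence rises when SMN2 exon 7 is included in transfected HEK293 cells. Compound exposure lasted 30-36 h at 37C, with 4.5 mM final sodium butyrate as control, followed by a ONE-Glo read.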
* marks the source's active call; other numbers are inactive results; ? = inconclusive; . = no result shown; [ ] = dose if it differs, or a comment. Hits are enriched below; roughly 9.4% of the tested compounds scored in any of these assays. The call rests on the fitted dose curve; in most records, active means well fitted curve in the direction sought with a large enough effect; inconclusive means small, poorly fitted or top-dose-only effect, or another doubt; inactive means no such curve, though single readings can be large; an effect the other way counts as inactive or inconclusive. Potency means the concentration at half of the fitted maximal effect.

SMILES	NPC1 prom act	FLuc modulator	ELG1 DNA repair	Rab9 prom act	ELG1 genotox	SMN2 splice up
Cc1cc(C)nc(Nc2ccccc2Br)n1	2%	-14%	0%	0%	5%	-1%
CCS(=O)(=O)Nc1cccc(-c2nc3cccnc3s2)c1	?	19µM*	?	?	4%	.
COc1ccc(NC(=O)CN(C)C(=O)c2ccc(NS(=O)(=O)c3cccc([N+](=O)[O-])c3)cc2)cc1	3%	24µM*	10%	-2%	-3%	.
COc1cccc(-c2cn3c(n2)sc2cc(C(=O)NCCc4ccc(OC)c(OC)c4)ccc23)c1	.	-7%	.	.	.	.
CCCN(C(=O)Cn1ncc2c1-c1ccccc1OC2)c1cccc(C)c1	.	-8%	.	.	.	-18%
Cc1ccccc1OCC(=O)OCC(=O)NC1CCCCCC1	12%	-2%	0%	-1%	3%	.
CC(C)c1ccc(-c2noc(SCC(=O)N3CCCCC3)n2)cc1	.	2.4µM*	.	.	.	.
Cc1ccccc1NC(=O)/C=C/c1cccs1	?	?	?	4.5µM*	?	13µM*
O=C(NCCNC(=O)c1ccc(-c2ccc(Cl)c(Cl)c2)o1)c1cnccn1	8%	15µM*	4%	2%	-4%	.
Cc1cccc(NC(=O)c2c(O)c3ccccc3n(C)c2=O)c1	2.8µM*	?	?	2µM*	?	.
N/C(=N\OC(=O)c1ccccc1)c1ccccn1	1.8µM*	0.27µM*	?	1µM*	?	.
Cc1cccc(-n2ncc3c(N(C)C4CCCCC4)ncnc32)c1	-11%	0.17µM*	?	-8%	0.46µM*	.
O=C(c1cc2cc3ccc(Cl)cc3nc2o1)N1CCN(c2cccc(Cl)c2)CC1	.	-10%	.	.	.	-10%
CC(=O)Nc1ccc(NC(=O)c2c(C)nc3ccccn23)cc1	3%	-9%	0%	3%	5%	-1%
CCC(=O)NC1Cc2ccccc2C(c2ccccc2)C1 (stereo not drawn)	.	.	.	.	.	-7%
COCCCn1c(O)c(/C=C2\N=C(C#N)C(=Nc3ccc(C)cc3)O2)sc1=S	-18%	6.7µM*	13%	-25%	13%	.
CCOC(=O)C1CCCN(C(=O)c2cc3c(-c4cccc(OC)c4)nn(C)c3s2)C1 (stereo not drawn)	-10%	3%	12µM*	-10%	-27%	6%
CCC(N=c1cc(-c2ccc(OC)cc2)oc2ccc(C)cc12)C(=O)O (stereo not drawn)	?	3µM*	?	9%	?	?
Cc1ccn2c(C(=O)CSc3ccccc3)c(C)nc2c1	16%	?	12%	15%	7%	25µM*
Cc1c(N=Cc2ccc(Cl)o2)c(=O)n(-c2ccccc2)n1C	1%	-4%	?	2%	1%	7%
CC(=O)NC(CSC(CC(=O)c1ccco1)c1ccc(C)cc1)C(=O)O (stereo not drawn)	12%	4.3µM*	?	?	?	-9%
COC(=O)c1[nH]c2ccccc2c1NC(=O)CN1CCCCCC1	8%	4%	?	3%	-4%	5%
COc1cccc(C(=O)Nc2cccc(-c3nnc(-c4ccco4)o3)c2)c1	0%	19µM*	23µM*	10%	-32%	-25%
O=C(CSc1oc(-c2ccco2)nc1S(=O)(=O)c1ccc(Cl)cc1)Nc1ccc(F)cc1	.	-2%	.	.	.	-8%
CCCn1c(=O)n(-c2ccccc2)c(=O)c2sc3ccccc3c21	.	-2%	.	.	.	-18%
SMILES	NPC1 prom act	FLuc modulator	ELG1 DNA repair	Rab9 prom act	ELG1 genotox	SMN2 splice up
CC(CNC(=O)c1ccc2c(c1)nc1n2CCCCC1)c1ccccc1 (stereo not drawn)	.	21µM*	.	.	.	.
Cc1ccc2c3c(cccc13)-c1ccccc1C2=O	0%	19µM*	?	-4%	0%	?
C/C=C/c1ccc(OC(C)=O)c(OC)c1	-1%	-3%	12%	1%	1%	-29%
Cc1cccc(C(=O)NCCc2ccccc2)c1	1.4µM*	11µM*	?	1.3µM*	4.6µM*	.
O=C(Nc1cccc(C(=O)N2CCN(c3cccc(Cl)c3)CC2)c1)c1ccccc1	0%	-5%	?	1%	-19%	-23%
Cc1nc(SCc2nc3ccccc3[nH]2)c2oc3cc(Br)ccc3c2n1	.	.	18µM*	.	-2%	.
CSc1ccc(CCNC(=O)CCCn2c(=O)c3cccn3c3ccccc32)cc1	.	2%	.	.	.	.
Cn1nnnc1Sc1ncnc2scc(-c3cccc(Br)c3)c12	.	.	13µM*	.	-5%	.
CC(C)OC(=O)[C@@H]1CC[C@H](C)[C@@H](CCC[C@@H]2C[C@@H](O)C[C@H](CC#N)O2)O1	.	.	.	.	.	8%
C=CCn1cc(C(=O)NCCOC)c(=O)c2cc(S(=O)(=O)N(CC)CC)ccc21	-1%	3%	?	-6%	-1%	-2%
CC(=O)c1cnc(Nc2cccc(C)c2)s1	?	?	?	2.5µM*	11%	18µM*
CCCn1cnc2cc(NCc3cccc(OC)c3O)ccc21	18%	12µM*	?	-3%	?	-2%
CCOC(=O)c1ccccc1NC(=O)N1CCC(CN2CCCCC2)CC1	.	1%	.	.	.	.
CCc1ccn2cc(-c3cc(-c4ccccc4)no3)nc2c1	-31%	0.067µM*	?	-36%	?	.
COc1ccc(S(=O)(=O)Nc2ccc(-c3ccc(N4CCCC4)nn3)cc2)cc1C	1%	-3%	0%	2%	2%	.
Cc1ccc(-c2n[nH]c(=S)n2/N=C/c2c(C)nn(-c3ccccc3)c2C)cc1	-5%	7%	-22%	-2%	-2%	-6%
CSc1cccc(NC(=O)CN2CCN(Cc3ccccc3C)S2(=O)=O)c1	.	-12%	.	.	.	.
COc1cccc(NC(=O)c2cnn(-c3ccccc3)c2-n2cccc2)c1	.	-17%	.	.	.	.
